{
  "source": "PubChem BioAssay",
  "data": [
    {"target": "Calmodulin-1 (Homo sapiens) (UniProt P0DP23)", "experiment": "CALM1 binders on microarrays, EGTA buffer, profiling panel, biochemical, small-molecule microarray, Cy5-labelled CALM1 (AID 1111);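 also: labelled calmodulin applied in Tris saline Tween buffer holding calcium plus EGTA and DTT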", "conditions": "Cy5-CALM1 binding fluorescence, higher = more signal", "values": [
      {"smiles": "[N-]=[N+]=Nc1ccccc1C[C@@]1(C(=O)N2CCOCC2)N=C(c2ccc(OCCCO)cc2)O[C@@H]1c1ccccc1", "composite z-score": 1.37},
      {"smiles": "[N-]=[N+]=Nc1ccccc1C[C@]1(C(=O)O)COC(c2ccc(OCCCO)cc2)=N1", "composite z-score": 0.166},
      {"smiles": "COCCOC(=O)N1C(=O)[C@@]2(c3cc(C#CC4=CCCCC4)ccc31)[C@H](c1ccccc1OCCO)N1[C@H](c3ccccc3)[C@H](c3ccccc3)OC(=O)[C@H]1[C@@H]2C(=O)N1CCN(c2ncccn2)CC1", "composite z-score": 0.501},
      {"smiles": "O=C1O[C@@H](c2ccccc2)[C@@H](c2ccccc2)N2[C@@H](c3ccc(OCCO)cc3)[C@]3(C(=O)Nc4ccc(C#CC5=CCCCC5)cc43)[C@@H](C(=O)NC[C@H](O)c3ccccc3)[C@H]12", "composite z-score": 1.25},
      {"smiles": "[N-]=[N+]=Nc1ccccc1C[C@]1(C(=O)NCCN2CCOCC2)COC(c2ccc(OCCCO)cc2)=N1", "composite z-score": 0.76},
      {"smiles": "O=C1OCCC=C[C@H]2OC34C=CCN(Cn5nnc6ccccc65)C(=O)[C@H]3N(CCCO)C(=O)[C@@H]4C12", "note": "(stereo not given in full)", "composite z-score": -0.5},
      {"smiles": "CC(C)[Si](C#C[Si](C(C)C)(C(C)C)C(C)C)(O[C@H](c1ccccc1)c1cn(Cc2ccccc2)nn1)C(C)C", "composite z-score": 0.192},
      {"smiles": "CC(C)N1C(=O)C[C@@](C(=O)O)(c2ccc([N+](=O)[O-])cc2)[C@H]1c1ccc(CO)cc1", "composite z-score": 0.233},
      {"smiles": "C=CCC(OC(C)=O)[C@@H]1[C@@H](N(Cc2ccc(-c3ccccc3)cc2)C(=O)c2ccc(-c3ccccc3)cc2)c2cc(OCCCO)ccc2N1C(=O)c1ccc2ccccc2c1", "note": "(stereo not given in full)", "composite z-score": 0.493},
      {"smiles": "COc1ccc([Si](C)(C)[C@@H]2[C@@H](CCO)O[C@]3(C(=O)N(Cc4ccccc4)c4ccc(N5CCOC5=O)cc43)[C@H]2C)cc1", "composite z-score": 0.623}
    ]}
  ]
}
